In paper PMC11062922 (Nature Chemical Biology, 2023):
Read-outs that look alike come from different tables or passages of the source.

Experiments:
CDKL5 = test system: CDKL5; set-up: species or system human, MV4-11 + K-562 + COLO205 + SK-N-BE2 + OVCAR-8; conditions: read-out: apparent Kd, n = 1
CSNK2A1;CSNK2A3 = test system: CSNK2A1;CSNK2A3; set-up: species or system human, MV4-11 + K-562 + COLO205 + SK-N-BE2 + OVCAR-8; conditions: read-out: apparent Kd, compound concentrations: 100 nM and 1000 nM (sheet 'Samples'), n = 1
CSNK2A2 = test system: CSNK2A2; set-up: species or system human, MV4-11 + K-562 + COLO205 + SK-N-BE2 + OVCAR-8; conditions: read-out: apparent Kd, compound concentrations: 100 nM and 1000 nM (sheet 'Samples'), n = 1
DYRK1A = test system: DYRK1A; set-up: species or system human, MV4-11 + K-562 + COLO205 + SK-N-BE2 + OVCAR-8; conditions: read-out: apparent Kd, compound concentrations: 100 nM and 1000 nM (sheet 'Samples'), n = 1
GSK3A = test system: GSK3A; set-up: species or system human, MV4-11 + K-562 + COLO205 + SK-N-BE2 + OVCAR-8; conditions: read-out: apparent Kd, compound concentrations: 100 nM and 1000 nM (sheet 'Samples'), n = 1
GSK3B = test system: GSK3B; set-up: species or system human, MV4-11 + K-562 + COLO205 + SK-N-BE2 + OVCAR-8; conditions: read-out: apparent Kd, compound concentrations: 100 nM and 1000 nM (sheet 'Samples'), n = 1
PAK4 = test system: PAK4; set-up: species or system human, MV4-11 + K-562 + COLO205 + SK-N-BE2 + OVCAR-8; conditions: read-out: apparent Kd, compound concentrations: 100 nM and 1000 nM (sheet 'Samples'), n = 1
PRKD2 = test system: PRKD2; set-up: species or system human, MV4-11 + K-562 + COLO205 + SK-N-BE2 + OVCAR-8; conditions: read-out: apparent Kd; compound concentrations:100 nM and 1000 nM (sheet 'Samples'); n = 1
AAK1 = test system: AAK1; set-up: species or system human, MV4-11 + K-562 + COLO205 + SK-N-BE2 + OVCAR-8; conditions: read-out: apparent Kd; compound concentrations: 100 nM and 1000 nM (sheet 'Samples'), CATDS: 7.8599709029845199E-2; n = 1
BMP2K = test system: BMP2K; set-up: species or system human, MV4-11 + K-562 + COLO205 + SK-N-BE2 + OVCAR-8; conditions: read-out: apparent Kd; compound concentrations: 100 nM and 1000 nM (sheet 'Samples'), CATDS: 0.12287640268831; n = 1
FLT3 = test system: FLT3; set-up: species or system human, MV4-11 + K-562 + COLO205 + SK-N-BE2 + OVCAR-8; conditions: read-out: apparent Kd; compound concentrations: 100 nM and 1000 nM (sheet 'Samples'), CATDS: 6.9218069305552701E-2; n = 1
GAK = test system: GAK; set-up: species or system human, MV4-11 + K-562 + COLO205 + SK-N-BE2 + OVCAR-8; conditions: read-out: apparent Kd; compound concentrations: 100 nM and 1000 nM (sheet 'Samples'), CATDS: 2.4779459392996701E-2; n = 1
MELK = test system: MELK; set-up: species or system human, MV4-11 + K-562 + COLO205 + SK-N-BE2 + OVCAR-8; conditions: read-out: apparent Kd; compound concentrations: 100 nM and 1000 nM (sheet 'Samples'), CATDS: 2.1569826245294601E-2; n = 1
MYLK3 = test system: MYLK3; set-up: species or system human, MV4-11 + K-562 + COLO205 + SK-N-BE2 + OVCAR-8; conditions: read-out: apparent Kd; compound concentrations: 100 nM and 1000 nM (sheet 'Samples'), CATDS: 6.4458343159200099E-2; n = 1
NUAK1 = test system: NUAK1; set-up: species or system human, MV4-11 + K-562 + COLO205 + SK-N-BE2 + OVCAR-8; conditions: read-out: apparent Kd; compound concentrations: 100 nM and 1000 nM (sheet 'Samples'), CATDS: 0.165743265872908; n = 1
Q6ZSR9 = Q6ZSR9 (human, UniProt Q6ZSR9); set-up: species or system MV4-11 + K-562 + COLO205 + SK-N-BE2 + OVCAR-8; conditions: read-out: apparent Kd; compound concentrations: 100 nM and 1000 nM (sheet 'Samples'), CATDS: 7.9611520405697994E-2; n = 1
RET = test system: RET; set-up: species or system human, MV4-11 + K-562 + COLO205 + SK-N-BE2 + OVCAR-8; conditions: read-out: apparent Kd; compound concentrations: 100 nM and 1000 nM (sheet 'Samples'), CATDS: 3.1274331482211301E-2; n = 1

Chain of Q6ZSR9 (Q6ZSR9 whole entry, looked up): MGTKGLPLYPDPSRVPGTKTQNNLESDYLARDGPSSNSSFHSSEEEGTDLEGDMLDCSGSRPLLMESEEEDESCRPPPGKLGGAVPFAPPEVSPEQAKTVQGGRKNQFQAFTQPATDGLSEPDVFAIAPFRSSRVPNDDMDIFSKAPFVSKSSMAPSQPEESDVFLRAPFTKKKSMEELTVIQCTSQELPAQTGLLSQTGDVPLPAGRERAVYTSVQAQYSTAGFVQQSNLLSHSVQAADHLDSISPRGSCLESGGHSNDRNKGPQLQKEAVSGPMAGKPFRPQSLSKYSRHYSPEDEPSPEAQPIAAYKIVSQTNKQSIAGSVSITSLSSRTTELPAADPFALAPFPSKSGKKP

Question: For `CC(C)N1CCC(n2cnc(-c3ccc(F)cc3)c2-c2ccnc(N)n2)CC1` [SB-223132], which potency estimated from few doses (CDKL5; compound concentrations:100 nM and 1000 nM (sheet 'Samples')) is on record?
Answer: 1520 nM

Question: Which potency estimated from few doses (CSNK2A1;CSNK2A3; CATDS: 0.36155727747203598) does the source give for `O=C1N=C(Nc2ccccc2)S/C1=C\c1ccc2ncccc2c1` [RO4493940-000] here?
Answer: 291 nM

Question: What about the potency estimated from few doses (CSNK2A2; CATDS: 0.44448936869789302) of the same compound?
Answer: 203 nM

Question: And the potency estimated from few doses (DYRK1A; CATDS: 0.176247651150404)?
Answer: 1930 nM

Question: `O=C1NC(=O)/C(=C/c2ccc3ncccc3c2)S1` [RO4603632-000] was tested. Which potency estimated from few doses (CSNK2A1;CSNK2A3; CATDS: 0.36519548051145401) did it give?
Answer: 279 nM

Question: What about the potency estimated from few doses (CSNK2A2; CATDS: 0.36768987461520503) of the same compound?
Answer: 276 nM

Question: What does the source list for `CONC1=NC(=O)/C(=C/c2ccc3ncccc3c2)S1` [RO4613269-000]?
Answer: potency estimated from few doses (CSNK2A1;CSNK2A3; CATDS: 0.42776292921510001): 58.1 nM; potency estimated from few doses (CSNK2A2; CATDS: 0.433008345682735): 56.8 nM; potency estimated from few doses (DYRK1A; CATDS: 0.14801064181583801): 1100 nM

Question: With `COc1cc(Nc2ncc3c(C)nc(-c4cc5ccccc5[nH]4)n3n2)cc(OC)c1OC` [GW869516X] as the compound, how does the potency estimated from few doses (CSNK2A1;CSNK2A3; CATDS: 0.461357463552929) read?
Answer: 78.3 nM

Question: And the potency estimated from few doses (CSNK2A2; CATDS: 0.54570756078054605)?
Answer: 55.8 nM

Question: How did the potency estimated from few doses (DYRK1A; CATDS: 4.9269048258553202E-2) turn out when `CCn1c(-c2nonc2N)nc2c(C#CC(C)(C)O)nc(OC[C@@H](N)c3ccccc3)cc21` [GSK938890A] was run?
Answer: 2060 nM

Question: What about the potency estimated from few doses (GSK3A; CATDS: 6.6915182583243901E-2) of the same compound?
Answer: 404 nM

Question: What about the potency estimated from few doses (GSK3B; CATDS: 6.5310864553074097E-2) of the same compound?
Answer: 446 nM

Question: What about the potency estimated from few doses (PAK4; CATDS: 0.107853549418886) of the same compound?
Answer: 88.3 nM

Question: With `Cc1cccc(-c2nc(Nc3ccncc3)c3sccc3n2)n1` [GW869641X] as the compound, how does the potency estimated from few doses (PRKD2) read?
Answer: 1.4 nM

Question: With `CNCC#Cc1c(F)ccc2c1/C(=C/c1[nH]ccc1OC)C(=O)N2.Cl` [RO0281601-001] as the compound, how does the potency estimated from few doses (AAK1) read?
Answer: 81.9 nM

Question: And the potency estimated from few doses (BMP2K)?
Answer: 36.8 nM

Question: What about the potency estimated from few doses (CDKL5; compound concentrations: 100 nM and 1000 nM (sheet 'Samples'), CATDS: 0.30453752260001898) of the same compound?
Answer: 9.43 nM

Question: What about the potency estimated from few doses (CSNK2A1;CSNK2A3; CATDS: 2.36611103564075E-2) of the same compound?
Answer: 1450 nM

Question: What about the potency estimated from few doses (CSNK2A2; CATDS: 2.8196939656964501E-2) of the same compound?
Answer: 832 nM

Question: What about the potency estimated from few doses (FLT3) of the same compound?
Answer: 105 nM

Question: And the potency estimated from few doses (GAK)?
Answer: 1240 nM

Question: What about the potency estimated from few doses (GSK3A; CATDS: 3.3017253821498199E-2) of the same compound?
Answer: 543 nM

Question: And the potency estimated from few doses (GSK3B; CATDS: 2.9733635165772199E-2)?
Answer: 717 nM

Question: What about the potency estimated from few doses (MELK) of the same compound?
Answer: 2070 nM

Question: And the potency estimated from few doses (MYLK3)?
Answer: 121 nM

Question: What about the potency estimated from few doses (NUAK1) of the same compound?
Answer: 22.7 nM

Question: And the potency estimated from few doses (PAK4; CATDS: 2.65611791576283E-2)?
Answer: 993 nM

Question: What about the potency estimated from few doses (Q6ZSR9) of the same compound?
Answer: 79.9 nM

Question: And the potency estimated from few doses (RET)?
Answer: 625 nM
